6 sequences from the supplement of paper PMC6555819 can be followed below.

Holding throughout (experiment): PBM binding z-score (relative to random genomic background probes); higher = stronger binding; sequences stand for … in GC…GCGATTGACAGCGTAGAATGAAGG
For experiment [1], the system named is FXR:RXRa (NR concentration 270 nM, RXRa partner concentration 90 nM). In a few lines: (§1)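 Binding buffer was PBS pH 7.4 with 2% milk, 0.02% Triton X-100, 1 mM DTT, 0.2 mg/mL BSA and 0.4 mg/ml salmon testes DNA. In it, ligand-free nuclear receptor dimers were incubated 1 h on custom Agilent 4×180K protein-binding microarrays carrying double-stranded probes. Antibodies against each partner (one per run) detected binding, and z-scores were calculated against random background probes after regression normalization of scanned fluorescence.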

In experiment [2] the test system is LXRa:RXRa (NR concentration 270 nM, RXRa partner concentration 90 nM). In a few lines: as §1
Experiment [3] concerns LXRa homodimer (NR concentration 270 nM). The method in brief: as §1
The subject of experiment [4] is LXRb:RXRa (NR concentration 270 nM, RXRa partner concentration 90 nM). The method in brief:
as §1

In experiment [5] the test system is LXRb homodimer (NR concentration 270 nM). In a few lines: as §1
The test system of experiment [6] is PPARa:RXRa (NR concentration 270 nM, RXRa partner concentration 90 nM). The method in brief:
as §1

Experiment [7] relates to PPARg:RXRa (NR concentration 180 nM, RXRa partner concentration 90 nM). The method in brief:
as §1

Experiment [8] has as its system PPARg:RXRa 270nM:90nM, anti-RXR (NR concentration 270 nM, RXRa partner concentration 90 nM). In a few lines:
as §1

Experiment [9] relates to PPARg:RXRa 30nM:10nM, anti-RXR (NR concentration 30 nM, RXRa partner concentration 10 nM). In a few lines:
as §1

In experiment [10] the test system is PPARg:RXRa 90nM:30nM, anti-RXR (NR concentration 90 nM, RXRa partner concentration 30 nM). In a few lines:
as §1

The test system of experiment [11] is PPARg:RXRa DBDmut IVT, anti-RXR (DBD mutation: RXRa K156A/R161A, NR concentration 270 nM, RXRa partner concentration 90 nM). In a few lines:
as §1

Experiment [12] has as its system PPARg:RXRa IVT, anti-PPARg (NR concentration 270 nM, RXRa partner concentration 90 nM). In a few lines: as §1
The test system of experiment [13] is PPARg DBDmut:RXRa IVT, anti-PPARg (DBD mutation: PPARg1 K132A/R137A, NR concentration 270 nM, RXRa partner concentration 90 nM). In a few lines: as §1
Experiment [14] deals with PPARg DBDmut IVT, anti-PPARg (DBD mutation: PPARg1 K132A/R137A, NR concentration 270 nM). The method in brief: as §1
For experiment [15], the system named is PPARg homodimer (NR concentration 180 nM). In a few lines:
as §1

The subject of experiment [16] is PXR:RXRa (NR concentration 270 nM, RXRa partner concentration 90 nM). The method in brief: as §1
Experiment [17] deals with PXR homodimer (NR concentration 270 nM). In a few lines:
as §1

The subject of experiment [18] is RARa:RXR (NR concentration 270 nM, RXRa partner concentration 90 nM). The method in brief:
as §1

Experiment [19] has as its system RARa homodimer (NR concentration 270 nM). The method in brief:
as §1

Experiment [20] deals with RARb:RXRa (NR concentration 270 nM, RXRa partner concentration 90 nM). In a few lines: as §1

With CCTACTGGGCCACAAAGGTCATTGATGCCGATAA, the PBM binding z-score in [1] was 4.47; in experiment [2] it was 5.11; in experiment [3] it was 4.74; in [4], 4.39; in experiment [5] it was 0.772; in experiment [6], 5.25. Besides, the PBM binding z-score worked out at 6.17 in experiment [7]; 5.75 in [8]; 3.17 in experiment [9]; 5.54 in experiment [10]; 4.98 in experiment [11]; 5.53 in experiment [12]. Besides, the PBM binding z-score is 0.0367 in experiment [13]; -0.795 in [14]; 3.95 in experiment [15]; 5.34 in experiment [16]; 5.11 in experiment [17]; 5.76 in experiment [18]. The PBM binding z-score in experiment [19] was 1.78; in [20] it was 4.2.

For the sequence TCTAGTTGGTCACGGAGGTGACACACGACGGGTA, the PBM binding z-score in [1] is 1.04; in experiment [2], 0.805; in experiment [3] it was -0.0469; in experiment [4], 0.335; in experiment [5], 0.00515; in experiment [6], 1.43. Also, the PBM binding z-score in experiment [7] is 1.64; in experiment [8], 1.98; in [9], 2.83; in experiment [10], 2.24; in experiment [11], 2.02; in experiment [12] it was 3.37. The PBM binding z-score in experiment [13] is 1.22; in experiment [14], 0.542; in experiment [15] it was 1.15; in experiment [16], 0.71; in experiment [17] it was -0.119; in experiment [18], 0.781. For the same sequence, the PBM binding z-score in [19] was found to be 0.338; in [20] it was 1.82.

For ATAATGAGGTTATACGTAGATCAGGGAAGAAAGT, the PBM binding z-score in experiment [1] came to 2.27; in [2] it was 2.55; in experiment [3], 0.45; in experiment [4] it was 1.89; in experiment [5] it was 0.893; in experiment [6], 3.42. The PBM binding z-score in experiment [7] came to 2.56; in [8], 2.38; in [9] it was 0.895; in experiment [10] it was 1.89; in experiment [11] it was 4.24; in [12] it was 2.58. In addition, the PBM binding z-score turned out to be 2.03 in experiment [13]; 2.05 in [14]; 0.998 in experiment [15]; 1.7 in [16]; 0.97 in experiment [17]; 2.12 in experiment [18]. For the same sequence, the results for the PBM binding z-score in [19] and in experiment [20] were 1.63 and 1.75, respectively.

In the case of GCTAGTTGTTCAGTAAAAGGTCACACACCGGTCG, the PBM binding z-score in experiment [1] was found to be 3.26; in [2] it was 4.29; in experiment [3], 4.24; in experiment [4] it was 4.06; in experiment [5] it was 0.882; in experiment [6], 4.13. Besides, the PBM binding z-score was 1.84 in experiment [7]; 3.57 in experiment [8]; 1.49 in [9]; 3.27 in experiment [10]; 0.391 in [11]; 1.95 in [12]. Also, the PBM binding z-score is 0.53 in experiment [13]; 0.109 in experiment [14]; 3.86 in experiment [15]; 4.88 in [16]; 1.13 in [17]; 5.29 in experiment [18]. Also, the PBM binding z-score came out at 2.41 in experiment [19] and 3.91 in [20].

Turning to TCAGACAGGTGAAGGTAACTCAAGTACGCAGTCG, the PBM binding z-score turned out to be 1.22 in experiment [1]; 2.77 in experiment [2]; 0.105 in experiment [3]; 1.47 in [4]; 0.174 in [5]; 1.33 in [6]. The PBM binding z-score in [7] was 0.828; in experiment [8] it was 2.07; in experiment [9], 4.18; in [10], 3.03; in experiment [11], 2.91; in experiment [12] it was 0.867. The PBM binding z-score is 0.154 in [13]; -0.232 in [14]; 0.845 in experiment [15]; 0.794 in experiment [16]; 0.336 in experiment [17]; 0.988 in experiment [18]. Further, the PBM binding z-score worked out at 0.423 in experiment [19] and 1.14 in [20].

With CCTACTGGGCAACGAAAGGTCATTGATTCAGTGA, the PBM binding z-score in [1] is 3.6; in experiment [2], 5.33; in experiment [3], 5.51; in [4], 4.2; in experiment [5], 0.197; in [6], 4.2. Also, the PBM binding z-score came to 2.1 in experiment [7]; 3.54 in experiment [8]; 0.974 in [9]; 2.72 in experiment [10]; 2.25 in [11]; 2.56 in experiment [12]. The PBM binding z-score in [13] was -0.412; in experiment [14], 0.102; in experiment [15], 3.81; in [16], 5.18; in experiment [17] it was 1.89; in experiment [18] it was 5.49. Besides, the values for the PBM binding z-score in experiment [19] and in [20] were 2.52 and 3.96, respectively.
